# Source: PubChem (National Center for Advancing Translational Sciences (NCATS))
# HT1080-NT tox = kills 2HG-producing HT-1080-NT fibrosarcoma cells. HT-1080-NT fibrosarcoma viability, CellTiter-Glo ATP luminescence, 48 h. Potency, µM (top dose mostly 46.1 µM), for inactives: top-dose activity, negative = less viability, most hits filed as cytotoxic. 360,000 tested, 1.6% active. AID 686970;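 note: NT is the 2HG producing partner of a matched IDH1 knockdown line; 0% = DMSO-treated cells and -100% = media-only wells without cells; nearly all actives have a fitted effect of over 55% in size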
#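 Compounds were tested in concentration-response format on HT-1080-NT cells for 48 hours at 37 degrees C. Cell viability came from CellTiter-Glo luminescence; curves were classified by r2, response magnitude and activity.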
# KB-3-1 tox = KB-3-1 parental cell cytotoxicity | KB-3-1 viability, CellTiter-Glo ATP luminescence, 72 h | Potency, µM (top dose mostly 46.1 µM), most hits filed as cytotoxic | 400,000 tested, 1.4% active; note: nearly all actives have a fitted effect of over 60% in size
#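 Cytotoxicity in the drug-sensitive parental line KB-3-1 was scored as loss of CellTiter-Glo luminescence following 72 h incubation with compound. Values come from curve fitting of normalized concentration-response data.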
# DT40 TDP1 no CPT = qHTS for Inhibitors of human tyrosyl-DNA phosphodiesterase 1 (TDP1): qHTS in cells in absence of CPT; DT40 Tdp1-/- hTDP1 cells, no CPT, ATP luminescence, 48 h; Potency, µM (doses to about 46.2 µM), without a hit: top-dose activity change, negative = growth inhibition, most hits filed as inhibitors; 420,000 tested, 15% active; AID 686978, 2013; note: nearly all actives have a fitted effect of over 55% in size
#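 DT40 Tdp1-/-;hTDP1 cells, no CPT (DMSO vehicle only), 400 cells/well; compounds pin-transferred; ≥48 hr, 37 °C; CellTiter-Glo 30 min RT dark, luminescence read.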
# DT40 TDP1 CPT = growth inhibition of DT40 Tdp1-/-;hTDP1 cells with camptothecin (screen for TDP1 inhibitors); chicken DT40 Tdp1-/-;hTDP1 cells + 20 nM CPT, ATP luminescence, 48 h; Potency, µM (titrated, usually from 46.2 µM), for inactives: at the top dose activity change, negative = growth inhibition, hits mostly inhibitors; 420,000 tested, 12% active; note: nearly all actives have a fitted effect of over 55% in size
#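 Cell growth measured by CellTiter-Glo luminescence after a minimum 48 h, 37 C compound exposure with 20 nM CPT in Tdp1-knockout DT40 cells stably expressing hTDP1, seeded 400/well; qHTS titration format.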
# HT1080 IDH1KD tx = toxicity to HT-1080 IDH1 knockdown cells (counter line) | HT-1080 IDH1 knockdown viability, ATP luminescence, 48 h | Potency, µM (top dose mostly 46.1 µM), inactives show at the highest dose activity, negative = toxicity, usual class: cytotoxic | 360,000 tested, 2% active | AID 686971;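 note: 0% = DMSO wells and -100% = cell-free medium wells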
#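 Using the IDH1-knockdown HT-1080 line run in the same batch and compound series as the NT line, viability after 48 h at 37 °C was determined by CellTiter-Glo luminescence and expressed as % activity.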
# KB-V1 cytotox = KB-V1 MDR subline cytotoxicity; 400,000 tested, 3.4% active; Potency, µM (titrated, usually from 46.1 µM), most hits filed as cytotoxic; KB-V1 MDR cells viability, CellTiter-Glo, 72 h; AID 1347076; note: nearly all actives have a fitted effect of over 60% in size
#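 Readout: CellTiter-Glo luminescence, 10 min after addition. Cells: KB-V1 MDR subline, 72 h at 37 degrees C with compound. Analysis: corrected, normalized data fitted to concentration-effect curves.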
# Active calls of the source: *; i = inactive; u = inconclusive; x = no result given; [ ] = remark or other dose. The list is not random: actives were taken first. Their share in the collection is about 19%. Calls come from the whole dose curve; as a rule, active = well fitted curve in the direction sought with a large enough effect; inconclusive = small, poorly fitted or top-dose-only effect, or another doubt; inactive = no such curve, though single readings can be large; an effect the other way counts as inactive or inconclusive. Unless noted, % is set by controls: 0 for no effect and ±100 for the full control effect; potency is the fitted concentration of half-maximal effect.
SMILES,HT1080-NT tox,KB-3-1 tox,DT40 TDP1 no CPT,DT40 TDP1 CPT,HT1080 IDH1KD tx,KB-V1 cytotox
Cc1cn(S(=O)(=O)c2ccc(F)c(Cl)c2)cn1,x,i,-5%,6%,x,i
O=C(c1ccc(Cn2cc(Cl)cn2)cc1)N1CCN(c2ccccc2)CC1,-15%,u,u,-23%,-16%,u
Cc1ccc(NC(=O)Cn2nnc(-c3ccccc3)n2)c(C)c1,x,i,x,x,x,i
COC(=O)c1ccccc1NC(=O)CSc1nc2ccccc2c(=O)[nH]1,-5%,i,-17%,u,-18%,i
O=C(Nc1ccn(CCCNCc2cccc3ccccc23)c(=O)n1)OCc1ccccc1,u,i,u,u,u,i
Cc1cccc(C(=O)N2CCC(Cc3ccccc3)CC2)c1[N+](=O)[O-],-5%,i,6.5µM*,8.2µM*,-21%,u
CCOc1ccc2cc(-c3nnc(Nc4ccc(C)cc4)s3)c(=O)oc2c1,x,x,-14%,-3%,x,x
COc1cccc(CN2CCC(n3cc(C(=O)N4CCCCC4)nn3)CC2)c1OC,x,x,-10%,3%,x,x
Cc1ccc(Nc2cc(C)c(O)c(C)c2)cc1,-6%,i,5.2µM*,5.2µM*,0%,i
O=C(C1CC(c2ccc(F)cc2)=NO1)N1CCCc2ccccc21 (configuration not stated),0%,i,-28%,-20%,-11%,i
Cc1ccc(NC(=O)c2cnc(SCC(=O)N3CCCc4ccccc43)n(C)c2=O)cc1,x,x,-15%,u,x,x
Cc1ccc(-c2cc3nc(C)cc(N4CCN(C(=O)c5ccoc5)CC4)n3n2)cc1,5%,i,18µM*,u,2%,i
C/C(=N\NC(=O)c1ccccn1)c1ccc(Cl)cc1,8%,i,-23%,9%,4%,u
COc1ccccc1-c1ccnc(-n2ncc(C(=O)NCc3ccncc3)c2C)n1,x,x,-27%,-9%[9.04 µM],x,x
NC(=O)c1ccc(C(=O)N/N=C/c2cccc(Oc3ccccc3)c2)cc1,4%,i,4%,1%,4%,i
CCOc1ccc(C(=O)NC(=S)Nc2ccccc2N2CCCCC2)cc1[N+](=O)[O-],3%,i,u,18µM*,9%,i
Cc1csc2nc(COC(=O)CNC(=O)c3ccccc3Cl)cc(=O)n12,x,i,-25%,-17%,x,i
COc1ccc(C(CC(=O)O)NC(=O)c2cc3ccccc3oc2=O)cc1OC (configuration not stated),x,i,x,x,x,i
COc1ccc(CC(=O)NCC(c2cccs2)S(=O)(=O)c2ccc(C)cc2)cc1 (configuration not stated),x,i,26µM*,u,x,i
O=C(CCCCn1c(=O)c2ccccc2n(Cc2ccc(Cl)cc2)c1=O)NCc1ccccc1Cl,x,i,16µM*,15µM*,x,u
Cc1ccccc1C(C(=O)NC1CCCCC1)N(C(=O)c1ccccn1)c1cccnc1 (configuration not stated),12%,i,1%,0%,0%,i
COc1ccc(N2CC(NC(=O)COc3ccc4ccccc4c3)CC2=O)cc1OC (configuration not stated),x,i,-23%,-27%,x,i
CCCn1nc(C(=O)N2CC(=O)Nc3ccccc32)c2ccccc2c1=O,u,8.2µM*,15µM*,21µM*,u,21µM*
CCCCCCc1cc2cc(/C(N)=N/NC(=O)c3ccncc3)c(=O)oc2cc1O,-12%,i,12µM*,u,-4%,i
CCOc1ccc(C(=O)Nc2cccc(NC(=O)c3cccs3)c2)cc1[N+](=O)[O-],-15%,i,18µM*,u,0%,i
SMILES,HT1080-NT tox,KB-3-1 tox,DT40 TDP1 no CPT,DT40 TDP1 CPT,HT1080 IDH1KD tx,KB-V1 cytotox
CC1(C(=O)NC2CCCC2)CCC(=O)N1CCc1c[nH]c2ccccc12 (configuration not stated),22%,i,-16%,-4%,12%,i
Oc1ccc(CNc2ccccc2)c2cccnc12,5.8µM*,u,2.6µM*,3.7µM*,u,i
CN(c1ccccc1)S(=O)(=O)c1cccc(NC(=O)Cc2n[nH]c(=O)c3ccccc23)c1,-1%,i,12µM*,13µM*,-2%,i
O=C(NCC1OCCc2ccccc21)c1ccc(NC(=O)c2cccc(Br)c2)cc1 (configuration not stated),2%,i,7.3µM*,7.3µM*,3%,2.6µM*
Cc1ccccc1S(=O)(=O)N1C[C@H]2CON(C)[C@H]2C[C@H]1c1cccc(N2CCOCC2)c1,-1%,u,-16%,-11%,-1%,i
O=S(=O)(c1ccc(OCC2CO2)cc1)c1ccc(OCC2CO2)cc1 (configuration not stated),u,i,2.1µM*,1.8µM*,-12%,u
COc1ccc(Cl)cc1NC(=O)C1COc2ccccc2O1 (configuration not stated),3%,i,u,-30%,5%,i
COc1ccc(Nc2nc(-c3ccccc3)nc3ccccc23)cc1S(=O)(=O)N1CCOCC1,u,u,8.2µM*,15µM*,u,u
O=C(NCCCN1CCOCC1)c1ccc(CSc2ccc(Cl)cc2)cc1,18µM*,u,21µM*,26µM*,u,u
Cn1c(=O)c2c(nc(SCC(=O)Nc3ccc(F)cc3)n2Cc2ccccc2F)n(C)c1=O,x,i,u,-23%,x,i
COc1ccccc1NC(=O)Cn1c(=O)n(Cc2nc(C)no2)c(=O)c2cc3c(cc21)OCO3,x,i,-23%,3%,x,i
CN(C(=O)CSc1nc2ccccc2n1Cc1cccc(C(F)(F)F)c1)c1ccccc1,x,i,16µM*,18µM*,x,i
Cc1ccc(C)c(N2CCN(C(=O)c3cccc(-n4c(C)nc5cccnc54)c3)CC2)c1,x,i,13µM*,7.3µM*,x,u
CCOC(=O)N1CCC(NC(=O)c2ccc3c(c2)N(Cc2ccc(Cl)cc2)C(=O)c2ccccc2S3=O)CC1 (configuration not stated),x,u,23µM*,u,x,i
COc1ccccc1OCc1nn[nH]n1,12%,i,2%,1%,u,i
C=CC(=O)O,x,x,-1%,-25%,x,x
